Laboratory results taken from the supplement of paper PMC13380429.

System: Vero E6 infected with SARS-CoV-2
Assay: inhibition of SARS-CoV-2 cytopathic effect; higher = more antiviral protection, active = above 15
Settings: 48 h

Measured: inhibition of SARS-CoV-2 cytopathic effect

CC(C)(C)C(=O)OCOC(=O)[C@@H]1N2C(=O)[C@@H](NC(=O)[C@H](N)c3ccccc3)[C@H]2SC1(C)C [pivampicillin]
inactive: 1 nM 3.04% | 8.33 nM 3.24% | 100 nM 2.48% | 833.33 nM 0.64% | 10000 nM -3.25%

O=C(N[C@H](Cc1ccccc1)C(=O)O)c1sc2cc(F)ccc2c1Cl
inactive: 1 nM 2.8% | 8.33 nM 1.61% | 100 nM 0.39% | 833.33 nM 1.13% | 10000 nM 3.31%

CCN(CCO)CCCOc1ccc2c(Nc3cc(CC(=O)Nc4cccc(F)c4)[nH]n3)ncnc2c1 [barasertib-HQPA]
inactive: 1 nM -1.93% | 8.33 nM -0.82% | 100 nM -3.04% | 833.33 nM -4.18% | 10000 nM -5.49%

c1ccc(OCc2ccc(CCCN3CCOCC3)cc2)cc1 [fomocaine]
inactive: 1 nM 0.24% | 8.33 nM 1.88% | 100 nM 1.23% | 833.33 nM -0.27% | 10000 nM 3.83%

COc1cc(NC(C)CCCN)c2ncccc2c1 (stereo not given) [primaquine]
inactive: 1 nM 1.68% | 8.33 nM 2.25% | 100 nM 0.83% | 833.33 nM 1.27% | 10000 nM 3.23%

COC(=O)N1CC[C@@H]2[C@H]1CCC[C@@]2(O)C#Cc1cccc(C)c1 [mavoglurant]
inactive: 1 nM 0.66% | 8.33 nM -0.18% | 100 nM 2.27% | 833.33 nM -1.9% | 10000 nM -0.19%

O=C(O)C1=C(CSc2nnnn2CS(=O)(=O)O)CS[C@@H]2[C@H](NC(=O)[C@H](O)c3ccccc3)C(=O)N12 [Cefonicid (sodium)]
inactive: 1 nM -0.91% | 8.33 nM -1.09% | 100 nM 0.45% | 833.33 nM 0.79% | 10000 nM 1.23%
